Source: PubChem BioAssay (Tox21)
Records with an inconclusive call do not appear. Calls of active or inactive are those of the source. Unless noted, the call rests on the fitted dose curve; in most records, active means well fitted curve in the direction sought with a large enough effect in the repeat runs; inconclusive means weak or mixed curves; inactive means no such curve, though single readings can be large; an effect the other way counts as inactive or inconclusive.

Legend:
[1] = qHTS assay to identify small molecule antagonists of the estrogen receptor alpha (ER-alpha) signaling pathway using the BG1 cell line in the presence of 0.1 nM 17-beta-estradiol - cell viability counter screen (AID 1259241); further: nearly all actives have a fitted effect of over 40% in size
Outline: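 VM7Luc4E2 cells (endogenous full-length ER-alpha, 4xERE-luciferase), cultured 5 days in charcoal-stripped serum, exposed to compounds with 0.1 nM 17beta-estradiol (final) for 22 hr at 37C. Viability read in same wells as live-cell protease fluorescence after 30 min.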

[2] = qHTS assay to identify small molecule antagonists of the androgen receptor (AR) signaling pathway using the MDA cell line in the presence of 0.5 nM R1881 - cell viability counter screen (AID 1259242); further: nearly all actives have a fitted effect of over 45% in size
Outline: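 R1881 at 0.5 nM final stimulated MDA-kb2 cells during 16 hr compound treatment at 37C. Cytotoxicity read: CellTiter-Fluor fluorescence after 30 min.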

[3] = target: Estrogen receptor (Homo sapiens) (UniProt P03372); assay: qHTS assay to identify small molecule antagonists of the estrogen receptor alpha (ER-alpha) signaling pathway using the BG1 cell line in the presence of 0.1 nM 17-beta-estradiol (AID 1259244); further: nearly all actives have a fitted effect of over 50% in size
Estrogen receptor (Homo sapiens), sequence (P03372 whole entry, looked up): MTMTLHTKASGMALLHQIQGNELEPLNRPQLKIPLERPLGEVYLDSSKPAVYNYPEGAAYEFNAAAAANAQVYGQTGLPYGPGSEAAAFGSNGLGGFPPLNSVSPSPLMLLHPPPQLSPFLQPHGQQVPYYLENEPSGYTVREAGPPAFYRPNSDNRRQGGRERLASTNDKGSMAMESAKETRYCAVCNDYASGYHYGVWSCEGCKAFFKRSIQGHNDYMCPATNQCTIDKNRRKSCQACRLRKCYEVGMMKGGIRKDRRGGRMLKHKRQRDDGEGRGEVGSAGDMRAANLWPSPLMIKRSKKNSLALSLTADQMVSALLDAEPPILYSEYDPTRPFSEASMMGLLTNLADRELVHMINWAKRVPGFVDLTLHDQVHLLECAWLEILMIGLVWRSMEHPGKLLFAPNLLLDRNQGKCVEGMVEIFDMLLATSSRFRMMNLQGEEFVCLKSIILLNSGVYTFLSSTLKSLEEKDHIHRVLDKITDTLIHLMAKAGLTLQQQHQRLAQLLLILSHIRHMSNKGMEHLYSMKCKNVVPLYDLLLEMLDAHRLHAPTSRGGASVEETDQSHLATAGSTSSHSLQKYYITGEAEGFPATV
Outline: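 VM7Luc4E2; 4xERE-luciferase; 0.1 nM E2 final; 22 h co-incubation, 37C; ONE-Glo luminescence after 30 min at room temperature.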

[4] = qHTS assay to identify small molecule HDAC inhibitors (AID 1259364);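 further: wild-type HCT-116 cells with endogenous class I/II HDAC activity; top concentration of the series differs between compounds; nearly all actives have a fitted effect of over 45% in size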
Outline: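 Relative class I and II HDAC activity is taken from the luminogenic signal in HCT-116 cells, with compound exposure 2 hr and reagent development 30 min at room temperature.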

[5] = qHTS assay to identify small molecule HDAC inhibitors - cell viability counter screen (AID 1259365); further: series mostly up to about 92 µM; nearly all actives have a fitted effect of over 50% in size
Outline: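 Wild-type HCT-116 cells, 1,500/well, cultured overnight, then compound-treated 2 h at 37 C. Viability measured as ATP luminescence with CellTiter-Glo after 30 min at room temperature.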

[6] = qHTS assay to identify small molecule agonists of the sonic hedgehog signaling (Shh) pathway - cell viability counter screen (AID 1259366); further: nearly all actives have a fitted effect of over 50% in size
Outline: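 NIH/3T3-derived Gli1-Luc reporter cells, 2,000 per well, received compound after 4 h and were treated about 23 h at 37C. Viability measured in the same wells by CellTiter-Fluor fluorescence after 1 h.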

[7] = qHTS assay to identify small molecule antagonists of the sonic hedgehog signaling (Shh) pathway - cell viability counter screen (AID 1259367); further: nearly all actives have a fitted effect of over 55% in size
Outline: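 After a 4 hr settling period, 3T3 Gli1-Luc cells were treated with DMSO-dissolved chemicals and conditioned medium, kept 24 hr at 37C in 5% CO2, and assayed for viability by CellTiter-Fluor fluorescence following 1 hr reagent incubation.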

[8] = qHTS assay to identify small molecule agonists of the sonic hedgehog signaling (Shh) pathway (AID 1259368; calls by dose curve;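 further: NIH/3T3-derived 3T3Gli1-Luc cells carrying a stable Gli1-driven firefly luciferase reporter; series mostly up to about 92 µM; nearly all actives have a fitted effect of over 15% in size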)
Outline: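 Mouse fibroblast (NIH/3T3) reporter cells with stably integrated Gli1-Luc were treated 24 hr with compound; firefly luciferase luminescence served as the read-out.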

[9] = qHTS assay to identify small molecule antagonists of the sonic hedgehog signaling (Shh) pathway (AID 1259369; calls by dose curve; further: nearly all actives have a fitted effect of over 45% in size)
Outline: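 Conditioned medium drives Shh signalling in 3T3Gli1-Luc cells; compounds in DMSO co-applied, 24hr at 37 C, then luciferase luminescence.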

[10] = target: Estrogen receptor beta (Homo sapiens) (UniProt Q92731); assay: qHTS assay to identify small molecule agonists of the estrogen receptor beta (ER-beta) signaling pathway (AID 1259377; active means well fitted activation curve with a large enough effect in the signal ratio in the repeat runs, not every such curve was filed as active; the % refers to the signal ratio)
Estrogen receptor beta (Homo sapiens), sequence (Q92731 whole entry, looked up): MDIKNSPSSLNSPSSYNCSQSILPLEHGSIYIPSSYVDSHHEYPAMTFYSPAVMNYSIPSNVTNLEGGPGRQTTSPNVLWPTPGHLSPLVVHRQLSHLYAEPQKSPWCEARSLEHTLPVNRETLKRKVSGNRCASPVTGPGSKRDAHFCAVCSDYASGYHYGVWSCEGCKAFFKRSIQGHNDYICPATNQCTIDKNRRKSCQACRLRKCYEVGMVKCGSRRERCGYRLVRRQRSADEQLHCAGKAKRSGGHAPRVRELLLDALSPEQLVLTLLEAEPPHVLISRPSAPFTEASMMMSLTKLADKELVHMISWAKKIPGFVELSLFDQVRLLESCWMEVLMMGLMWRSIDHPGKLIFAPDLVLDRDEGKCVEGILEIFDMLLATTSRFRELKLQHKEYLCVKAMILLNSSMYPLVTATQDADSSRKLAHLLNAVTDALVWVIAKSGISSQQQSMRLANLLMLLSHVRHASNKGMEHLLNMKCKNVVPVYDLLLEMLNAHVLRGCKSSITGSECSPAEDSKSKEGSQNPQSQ
Outline: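 ER-beta-UAS-bla HEK293T cells in medium with 2% charcoal-stripped FBS were exposed to compounds for 16 h at 37C. Beta-lactamase reporter activity was read as fluorescence after 2 h with LiveBLAzer B/G FRET substrate at room temperature.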

[11] = target: Estrogen receptor beta (Homo sapiens) (UniProt Q92731); assay: qHTS assay to identify small molecule antagonists of the estrogen receptor beta (ER-beta) signaling pathway (AID 1259378; active means well fitted inhibition curve with a large enough effect in the signal ratio in the repeat runs, not every such curve was filed as active; the % refers to the signal ratio)
Outline: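 ER-beta-UAS-bla HEK293T (GripTite) cells in 2% charcoal-stripped FBS medium were preincubated 6 hr at 37C, dosed with compound, then stimulated with 1 nM E2 (final) for 16 hr; beta-lactamase reporter read by B/G FRET fluorescence after 2 hr substrate loading.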

[12] = qHTS assay to identify small molecule agonists of the estrogen receptor beta (ER-beta) signaling pathway - cell viability counter screen (AID 1259380); further: nearly all actives have a fitted effect of over 30% in size
Outline: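 Cells used were ER-beta-UAS-bla HEK293T in medium with 2% charcoal-stripped FBS. They were treated for 16 hr at 37C. Viability came from CellTiter-Glo luminescence.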

[13] = target: Estrogen receptor (Homo sapiens) (UniProt P03372); assay: qHTS assay to identify small molecule agonists of the estrogen receptor alpha (ER-alpha) signaling pathway in the presence of an antagonist (AID 1259383; calls by dose curve; further: top concentration of the series differs between compounds; nearly all actives have a fitted effect of over 15% in size)
Outline: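 Using VM7Luc4E2 cells seeded 24hr before treatment, antagonist ICI-182,780 (10.0nM final) was added, followed by compounds at 15 concentrations. Plates incubated 22hr; ONE-Glo luminescence quantified reporter activity.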

[14] = qHTS assay to identify small molecule antagonists of the estrogen receptor beta (ER-beta) signaling pathway - cell viability counter screen (AID 1259382); further: series mostly up to about 92 µM; nearly all actives have a fitted effect of over 55% in size
Outline: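 Agonist-stimulated (1nM E2) ER-beta-UAS-bla HEK293T cells are incubated with library compounds for 16 hr at 37C. Cell viability is then assessed in the reporter-assay wells by adding CellTiter-Glo and reading luminescence after 30 min.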

[15] = qHTS assay to identify small molecule agonists or antagonists of the thyroid stimulating hormone receptor (TSHR) signaling pathway - wild type cell line counter screen (AID 1259384; calls by dose curve)
Outline: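 Wild-type HEK293 cells were plated 18 h at 37 C/5% CO2, pin-dosed with compound plus Ro20-1724 medium, held 30 min at room temperature, then given cAMP-d2 and anti-cAMP-cryptate; fluorescence was read after 1 h. Fifteen concentrations, triplicate.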

[16] = target: Thyrotropin receptor (Homo sapiens) (UniProt P16473); assay: qHTS assay to identify small molecule antagonists of the thyroid stimulating hormone receptor (TSHR) signaling pathway (AID 1259385; calls by dose curve; further: nearly all actives have a fitted effect of over 20% in size)
Thyrotropin receptor (Homo sapiens), sequence (P16473 whole entry, looked up): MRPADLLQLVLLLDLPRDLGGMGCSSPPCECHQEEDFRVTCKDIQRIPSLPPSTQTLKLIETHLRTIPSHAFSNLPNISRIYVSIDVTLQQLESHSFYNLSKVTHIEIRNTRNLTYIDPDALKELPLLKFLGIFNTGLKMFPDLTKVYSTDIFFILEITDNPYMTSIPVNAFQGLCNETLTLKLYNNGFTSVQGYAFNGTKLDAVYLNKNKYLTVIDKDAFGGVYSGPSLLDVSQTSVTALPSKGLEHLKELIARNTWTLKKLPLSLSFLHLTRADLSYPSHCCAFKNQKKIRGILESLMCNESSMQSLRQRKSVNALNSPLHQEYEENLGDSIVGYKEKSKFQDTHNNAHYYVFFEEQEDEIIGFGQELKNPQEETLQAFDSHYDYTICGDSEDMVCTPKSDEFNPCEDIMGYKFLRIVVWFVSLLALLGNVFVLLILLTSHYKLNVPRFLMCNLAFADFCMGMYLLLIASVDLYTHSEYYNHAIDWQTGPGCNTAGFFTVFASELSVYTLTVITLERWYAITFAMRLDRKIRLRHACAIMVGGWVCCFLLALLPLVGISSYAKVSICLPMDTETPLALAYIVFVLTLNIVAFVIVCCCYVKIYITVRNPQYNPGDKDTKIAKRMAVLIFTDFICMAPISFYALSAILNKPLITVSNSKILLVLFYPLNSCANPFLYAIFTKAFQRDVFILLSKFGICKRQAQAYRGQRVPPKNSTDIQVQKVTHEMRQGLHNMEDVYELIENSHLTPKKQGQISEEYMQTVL
Outline: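 TSHR-HEK293 cells were plated and held 18 h at 37C/5% CO2, then given compound plus Ro20-1724 and stimulated with TSH at 1.5 ng/mL final. After 30 min at room temperature, cAMP was detected with cAMP-d2/anti-cAMP-cryptate (1 h) by fluorescence.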

[17] = qHTS assay to identify small molecule agonists of the androgen receptor (AR) signaling pathway in the presence of an antagonist - cell viability counter screen (AID 1259379);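 further: MDA-kb2 human breast cancer cells carrying an MMTV luciferase reporter; series mostly up to about 92 µM; nearly all actives have a fitted effect of over 25% in size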
Outline: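 A CellTiter-Fluor read-out measured viability of MDA-kb2 reporter cells (MMTV promoter with AR and GR response elements). Treatment: nilutamide 3.0uM final with compounds at 15 concentrations, 16 hr, 37C, 0% CO2.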

[18] = qHTS assay to identify small molecule phospholipidosis (PLD) inducers (AID 1259344; active means well fitted curve in the direction sought with a large enough effect; an effect the other way counts as inactive or inconclusive)
Outline: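 HepG2 cells grown on collagen I take up LipidTOX Red while exposed to compound for 24 h; after fixation they are imaged at 20x and pit metrics are extracted.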

Measured: Potency

O=[N+]([O-])c1cc(Cl)c(Cl)cc1Cl
not listed: [14] | [15] | [16] | [17] | [18]
inactive: all other assays above

CNC(=O)Oc1cccc(N=CN(C)C)c1
not listed: [10] | [17] | [18]
inactive: all other assays above

C=C(C)C(=O)OCCCCOC(=O)C(=C)C
not listed: [8] | [10] | [16] | [18]
inactive: all other assays above

CCCC[N+]1(C)[C@@H]2CC(OC(=O)[C@H](CO)c3ccccc3)C[C@H]1[C@@H]1O[C@@H]12 (stereo partly specified)
not listed: [5] | [10] | [11]
inactive: all other assays above

O=C1NC(=O)C(=O)C(=O)N1
not listed: [9] | [10] | [11] | [18]
inactive: all other assays above

C[C@H]1O[C@H](OC2[C@@H](O)[C@@H](O)C(O)[C@H](O)[C@H]2O)[C@@H](N)C[C@@H]1N=C(N)C(=O)O (stereo partly specified)
not listed: [18]
inactive: all other assays above

COc1ccc(C(O)(c2cncnc2)C2CC2)cc1 (stereo unspecified)
not listed: [18]
inactive: all other assays above

O=C(NC(=O)c1cc(F)c(F)cc1Cl)Nc1cc(F)ccc1N1CCC(C(=O)O)CC1
not listed: [9] | [10] | [11] | [18]
inactive: all other assays above

CC(C)(C)c1ccc(CCOc2ncnc3ccccc23)cc1
not listed: [8] | [14] | [18]
inactive: all other assays above

O=C=NC1CCCCC1
not listed: [5] | [18]
inactive: all other assays above

C=CCc1ccc(OC(=O)Cc2ccccc2)c(OC)c1
not listed: [3] | [8] | [13] | [16] | [18]
inactive: all other assays above

CC(C)(C#N)C(C)(C)C#N
not listed: [3] | [9] | [10] | [13] | [18]
inactive: all other assays above
